In PubChem BioAssay (NCI):
Compounds without any hit were thinned out: in the full panel of roughly 83,000, 20% have a hit.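 Single-dose data. Exposure time 48 hours. Values below 10 considered active.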 Unmarked numbers belong to inactive results. Activity calls are given as the source filed them.

How the values were obtained:
Test in all cases: NCI-60 one-dose screen, 48 h (100 = growth as untreated, 0 = no growth, -100 = all killed)
Details in all cases: 10 µM
SR leukemia = test system: SR leukemia
RPMI-8226 leukemia = test system: RPMI-8226 leukemia
OVCAR-8 ovarian = test system: OVCAR-8 ovarian
OVCAR-5 ovarian = test system: OVCAR-5 ovarian
OVCAR-4 ovarian = test system: OVCAR-4 ovarian
SK-OV-3 ovarian = test system: SK-OV-3 ovarian
IGROV1 ovarian = test system: IGROV1 ovarian
OVCAR-3 ovarian = test system: OVCAR-3 ovarian
HS 578T breast = test system: HS 578T breast
T-47D breast = test system: T-47D breast
BT-549 breast = test system: BT-549 breast
MDA-MB-435 melanoma = test system: MDA-MB-435 melanoma
SW-620 colon = test system: SW-620 colon
MCF7 breast = test system: MCF7 breast
HCT-116 colon = test system: HCT-116 colon
HCC-2998 colon = test system: HCC-2998 colon
KM12 colon = test system: KM12 colon
NCI/ADR-RES ovarian = test system: NCI/ADR-RES ovarian

Row | Structure (SMILES) | growth (SR leukemia) | growth (RPMI-8226 leukemia) | growth (OVCAR-8 ovarian) | growth (OVCAR-5 ovarian) | growth (OVCAR-4 ovarian) | growth (SK-OV-3 ovarian) | growth (IGROV1 ovarian) | growth (OVCAR-3 ovarian) | growth (HS 578T breast) | growth (T-47D breast) | growth (BT-549 breast) | growth (MDA-MB-435 melanoma) | growth (SW-620 colon) | growth (MCF7 breast) | growth (HCT-116 colon) | growth (HCC-2998 colon) | growth (KM12 colon) | growth (NCI/ADR-RES ovarian)
1 | O=C1/C(=C/c2ccc(O)cc2)Cc2ccc(Cl)cc21 | 117% | 120% | 86.3% | 111% | 85.5% | 111% | 18.8% | 93% | 95.4% | 80.4% | 59% | 78% | 98.7% | 58.8% | 88.4% | 115% | 87.6% | –
2 | C[n+]1c(/C=C/c2c[nH]c3ccccc23)ccc2ccccc21 | 18.2% | 40.7% | 39.7% | 75.6% | 54.8% | 64.6% | 72.4% | 68.1% | 103% | 12.1% | – | 60.3% | 48.8% | 19.4% | 31% | 75.6% | 38.9% | –
3 | Clc1cc(Cl)c(OCCCCCCN2CCNCC2)c(Cl)c1 | -13.9% (active) | -24.9% (active) | 76% | 71% | 86.9% | 98% | 46.6% | 45.7% | 55.3% | 39.8% | 70.4% | 10.5% | -44% (active) | -24.5% (active) | 12% | -34% (active) | 21.3% | –
4 | CN(C1c2ccccc2Oc2ccccc21)S(=O)(=O)c1cc(Cl)ccc1Cl | 12.8% | 67.3% | 65.8% | 84.4% | 69.2% | 54.5% | 53.8% | 19.4% | 76.2% | 39.3% | – | 4.17% (active) | 30.3% | 21.4% | 31.3% | 84.3% | 42.8% | 51.9%
5 | COc1cc(NS(C)(=O)=O)ccc1Nc1c2ccc(Cl)cc2nc2c(OC)cccc12 | -16.5% (active) | -19.6% (active) | 11.7% | -11.9% (active) | 62.4% | -5.68% (active) | 19.3% | 22.4% | 20.2% | 27.7% | 18.3% | 51% | -32% (active) | 23.7% | -63.7% (active) | -26.6% (active) | -49.4% (active) | –
6 | O=C(O)c1ccc(CNc2ccc(C(=O)CCl)cc2)cc1 | 41.8% | 85.7% | 99.3% | 96.8% | 91% | 100% | 134% | 90.5% | 87.4% | 58.1% | 96.4% | 87.7% | 93.4% | 32.4% | 80.8% | 127% | 101% | –
7 | Fc1ccc2[nH]c3c(NCCCN4CCOCC4)ncnc3c2c1 | 52.1% | 46.4% | 68.3% | 85.6% | -38.6% (active) | 33.4% | 50.8% | 59.7% | 34.5% | 54.6% | 96.4% | 88.3% | 69.6% | 84.7% | 47.4% | 75.4% | – | –
8 | O=C(CCCC(=O)N/N=C/c1cc(Cl)ccc1O)N/N=C\c1cc(Cl)ccc1O | 1.74% (active) | 27.3% | 20.3% | 67.4% | 22.1% | 13.9% | 31.2% | 35.5% | 68.4% | 24.1% | 29.2% | 45.1% | 30.9% | 14.3% | 24.7% | – | 27.8% | –
9 | O=C1/C(=C/c2ccc([N+](=O)[O-])s2)Oc2ccc(Cl)cc21 | 1.07% (active) | 0.77% (active) | 1.27% (active) | -80.6% (active) | -76.5% (active) | 7.47% (active) | -67.9% (active) | -68.8% (active) | 17.6% | -34.9% (active) | -67.1% (active) | -60.4% (active) | -64.4% (active) | -26.7% (active) | -52.7% (active) | – | -53.3% (active) | –
10 | O=C(O)CCCCSCCCCC(=O)O | 87.6% | 97.9% | 106% | 122% | 113% | 98.7% | 97.9% | 109% | 104% | 86.7% | – | 107% | 111% | 97.5% | 108% | 106% | 110% | –
11 | N#Cc1cnc2ccc(NCc3cnc[nH]3)cc2c1Nc1ccc(F)c(Cl)c1 | 66.1% | 83.2% | 46.6% | 82.7% | 42.9% | 39.9% | 22.4% | 49.7% | 90.9% | 57.2% | 74.2% | 92.4% | 71.7% | 91.9% | 56.1% | – | 84.2% | –
12 | COC1OC2COC(c3ccccc3)OC2C(=O)C1NC(=O)c1ccccc1 (stereo not drawn) | 122% | 97.3% | 101% | 93.7% | 103% | 105% | 114% | 99.8% | 96.6% | 98.6% | 107% | 96.4% | 88.2% | 99.6% | 99% | 92.9% | 96.7% | –
